KB-V1 cytotox: KB-V1 MDR subline cytotoxicity; 400,000 compounds, 3.4% hits; Potency, µM (titrated, usually from 46.1 µM), hits mostly cytotoxic; KB-V1 MDR cells viability, CellTiter-Glo, 72 h; further: potency means the concentration at half of the fitted maximal effect; on the % scale 0 is the no-effect control and ±100 the full control effect; nearly all actives have a fitted effect of over 60% in size
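Following 72 h at 37 degrees C with compound, KB-V1 cell viability was read by CellTiter-Glo luminescence, medium being phenol-red-free DMEM plus 10% FBS; concentration-response parameters came from normalized, curve-fitted qHTS data.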
KB-3-1 tox: kills parental KB-3-1 adenocarcinoma cells. KB-3-1 viability, CellTiter-Glo ATP luminescence, 72 h. Potency, µM (titrated, usually from 46.1 µM), hits mostly cytotoxic. 400,000 compounds, 1.4% hits. AID 1347075; further: potency means the concentration at half of the fitted maximal effect; on the % scale 0 is the no-effect control and ±100 the full control effect; nearly all actives have a fitted effect of over 60% in size
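KB-3-1 parental drug-naive adenocarcinoma cells in DMEM/10% FBS, incubated 72 h at 37 C with pin-transferred compounds across a concentration series. Viability by CellTiter-Glo luminescence; concentration-response curves fitted after normalization.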
IL-1B inflam inh: inhibitors of inflammasome signaling (IL-1 beta secretion); THP-1 LPS/ATP IL-1B secretion, AlphaLISA, 16 h; active compounds read low; activity change, % at 57.5 µM; 360,000 compounds, 4.7% hits; AID 743279; in the data active means activity change below about -50%; inconclusive means mostly about -30% to -49%; further: on the % scale 0 is the no-effect control and ±100 the full control effect
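Secreted IL-1B measured by AlphaLISA bead assay after 16 h compound exposure of THP-1 cells; compounds (final up to 57.5 uM) added 1 h before LPS (250 ng/mL) and ATP (1.25 mM) stimulation; lower signal means less secretion.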
SW480 rerep: induces DNA re-replication in SW480 colon adenocarcinoma cells | Potency, µM (highest dose often 46.1 µM), for the others: at the highest dose re-replication activation, usual class: activators | SW480 DNA re-replication, Hoechst DNA content imaging, 48 h | AID 624297 | 340,000 compounds, 1.8% hits; further: potency means the concentration at half of the fitted maximal effect; % of control where 0% means no effect; nearly all actives have a fitted effect of over 55% in size
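Cells (250 per well) received 23 nL compound or DMSO by pin tool and were kept 48 hr at 37 C, 5% CO2. Nuclei were then stained with Hoechst for 40 min and scanned for DNA content.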
MCF10A rerep: DNA re-replication induction in MCF 10a cells; MCF 10A DNA re-replication, Hoechst nuclear intensity, 48 h; Potency, µM (top dose mostly 46.1 µM), inactives show at the highest dose activity, positive = re-replication, hits mostly activators; 350,000 compounds, 2.9% hits; further: potency means the concentration at half of the fitted maximal effect; % of control where 0% means no effect; nearly all actives have a fitted effect of over 50% in size
An asterisk follows results filed as active; i = inactive; ? = inconclusive; . = no result shown. Hits are enriched below; roughly 9.9% of the tested compounds scored in any of these assays. Unless noted, the call rests on the fitted dose curve; in most records, active means well fitted curve in the direction sought with a large enough effect; inconclusive means small, poorly fitted or top-dose-only effect, or another doubt; inactive means no such curve, though single readings can be large; an effect the other way counts as inactive or inconclusive.

SMILES	KB-V1 cytotox	KB-3-1 tox	IL-1B inflam inh	SW480 rerep	MCF10A rerep
Cc1ccc(C(c2nnnn2C2CCCC2)N2CCc3ccccc32)cc1 (stereo not given)	20.6µM*	i	-15.5	-8.3%	?
CCOC(=O)N1CCN(CCC(=O)Nc2ccc(OC)cc2)CC1	i	i	9.7	-6.1%	-0.3%
O=[N+]([O-])c1ccc(N2CCN(Cc3ccc4c(c3)OCO4)CC2)nc1	?	i	-22.8	-2.6%	3.6%
N#Cc1c2ccc(O)cc2n2ccccc12	i	i	-51.7*	?	?
Cc1nc2ccccn2c1C(=O)CSc1ccccc1	i	i	-23.6	-1.1%	7.2%
O=C(c1ccc(Cn2c(=O)[nH]c3ccccc3c2=O)cc1)N1CCN(c2ccccc2)CC1	20.6µM*	?	-9.9	3.5%	-2.8%
O=C(NCCCCO)c1ccc2c3c(cccc13)CC2	i	i	32.0	-4.8%	-5.5%
O=C1OC(=O)c2cc([N+](=O)[O-])ccc21	i	i	-53.6*	-21.6%	-17.0%
CC(NC(=O)c1ccc(OC2CCN(Cc3ccccn3)CC2)cc1)c1nccs1 (stereo not given)	?	i	0.0	-0.7%	2.2%
COC(=O)c1ccc(CN2CCC(CO)(CCOc3ccccc3)CC2)cc1	i	i	-9.9	?	4.4%
COc1ccc(Cl)c2sc(N(CCN(C)C)C(=O)CCS(=O)(=O)c3ccc(C)cc3)nc12	i	i	-15.0	-17.5%	?
O=C(N/C(=C\c1cccc([N+](=O)[O-])c1)C(=O)N(CCO)CCO)c1ccco1	i	i	-51.3*	2.5%	1.6%
CCOC(=O)[C@]12CCC=C1N(Cc1ccc3c(c1)OCO3)C(=O)[C@H](CC(=O)NCc1cccc3ccccc13)C2	i	?	-60.0*	.	.
CC(=O)OC[C@@H]1CN(Cc2ccccc2)C[C@H](n2cnc3c(NCC(C)C)ncnc32)O1	i	i	1.0	.	.
Cc1n[nH]c(=O)c2c(NC(=O)CSc3ccc(Br)cc3)oc(C)c12	i	i	0.5	1.4%	-1.1%
COc1ccc(NS(=O)(=O)c2cccc(C(=O)NCC(c3cccs3)N3CCOCC3)c2)cc1 (stereo not given)	i	i	-20.0	4.3%	13.0%
Cc1ccc(C)c(Nc2nc(-c3ccncc3)nc3ccccc23)c1	?	i	12.8	?	0.9%
COC(=O)c1ccc(OCc2nn[nH]n2)cc1	i	i	-0.4	3.7%	8.3%
COc1ccccc1CNS(=O)(=O)CCNCc1ccco1	i	i	-4.8	-1.7%	?
COc1cccc2sc3cc(C#CC4(O)CCCCC4)ccc3c(=O)c12	i	i	?	-3.2%	?
Cc1cc2ccccn2c1C(=O)c1cccc([N+](=O)[O-])c1	?	?	0.0	21.4%	?
Fc1ccc(CNC(=S)NC2CCCC2)cc1	?	?	-142.2*	?	9.0%
COCCN=C1N[C@@H](c2cccc(C(F)(F)F)c2)C(C(=O)OC)=C(C)N1Cc1ccccc1	i	i	-56.1*	-1.9%	0.6%
COC(=O)C1=C(Nc2ccc(C)cc2)C=C(C)C(C(=O)OC)C1c1ccc(OC)cc1 (stereo not given)	i	i	-4.6	14.6µM*	?
CN(C)c1ccc(/C=C/c2nc3ccccc3s2)cc1Cl	i	i	.	.	.
SMILES	KB-V1 cytotox	KB-3-1 tox	IL-1B inflam inh	SW480 rerep	MCF10A rerep
COc1cc(NCCC(=O)c2cccs2)c(OC)cc1Cl	i	i	-8.9	?	20.6µM*
O=Cc1cc([N+](=O)[O-])ccc1N1CCN(Cc2ccc3c(c2)OCO3)CC1	i	?	-63.8*	-13.6%	?
NC1=NC(c2ccc(Cl)cc2)C(C(=O)c2ccccc2)N1 (stereo not given)	i	?	100.1	?	5.8µM*
CN(C)C(CN1C(=O)C2CC=CCC2C1=O)c1cn(C)c2ccccc12 (stereo not given)	i	i	11.2	4.11µM*	-0.6%
CC(=O)N1CCc2c(sc3nc(SCC(N)=O)n(-c4ccc(F)c(Cl)c4)c(=O)c23)C1	i	i	.	.	.
CC(NC(=O)COC(=O)CCN1C(=O)C2CC=CCC2C1=O)c1ccc(Br)cc1 (stereo not given)	i	i	2.5	5.6%	-2.8%
COc1ccc(C(=O)/C=C/c2ccc(O)cc2)c(O)c1CC=C(C)C	i	i	-72.2*	1.7%	23.1µM*
CCCCn1c(SCC(=O)NCc2ccco2)nc2ccc(N3CCOCC3)cc2c1=O	2.06µM*	i	21.9	0.8%	?
COc1ccc(/C=C2\SC(=O)N(CCC(=O)Nc3ccccc3)C2=O)cc1OC	i	i	11.0	-39.4%	-2.2%
Cc1cc(C)c(CSc2ncc(-c3ccc([N+](=O)[O-])cc3)[nH]2)c(C)c1	23.1µM*	?	-59.4*	?	18.4µM*
CCC(C)C(=O)OC1CCC=C2C=CC(C)C(CCC3CC(O)CC(=O)O3)C21 (stereo not given)	18.4µM*	13µM*	67.5	?	21.1%
COc1ccccc1-c1csc(NC(=O)c2ccc(N3C(=O)CCC3=O)cc2)n1	i	i	4.0	-15.6%	2.7%
O=C(COC(=O)CNS(=O)(=O)c1ccc2ccccc2c1)Nc1ccccc1Sc1ccccc1	i	i	13.3	-3.7%	-1.2%
COc1cc(NC(=O)c2cccs2)c(OC)cc1NC(=O)CCC(=O)Nc1ccc2ncccc2c1	i	i	-15.3	?	20.6µM*
CCc1cccc2c(C(=O)CN3C(=O)NC(C)(c4cccc5ccccc45)C3=O)c[nH]c12 (stereo not given)	23.1µM*	?	27.9	19.9%	14.6µM*
COc1ccc(-n2ccnc(NCCc3ccc(S(N)(=O)=O)cc3)c2=O)cc1	i	i	.	.	.
COc1ccc2c(c1)OC[C@H]1[C@H]2N2C(=O)c3ccccc3NC(=O)[C@@]2(C)[C@H]1c1ccccc1	?	20.6µM*	-78.5*	?	83.4%
CCOc1ccc2nc(C)cc(Nc3ccc(N4CCOCC4)cc3)c2c1	.	.	.	?	-0.1%
O=S(=O)(NCc1ccccc1)c1ccc(Cl)cc1	i	i	-3.5	-0.8%	5.4%
CCn1ncc(/C=N\NC(=O)c2csc3ccccc23)c1C	?	6.51µM*	19.0	11.6µM*	10.3µM*
Cc1ccc(NC2=C/C(=N/S(=O)(=O)c3cccs3)c3ccccc3C2=O)cc1C	i	i	-0.3	-5.0%	?
CC(C)OC(=O)c1ccc(NCc2cc(O)ccc2O)cc1	?	?	-100.5*	?	?
CC(C)c1ccc(NC(=O)CSC2=Nc3ccccc3C3=NC(CCC(=O)NCc4cccs4)C(=O)N23)cc1 (stereo not given)	i	i	.	.	.
CC(C)NC(=O)CSc1nc(Cc2ccccc2)nc2ccccc12	i	i	-69.5*	-20.8%	?
COc1ccccc1-c1nnc(SCCOc2ccccc2C)o1	i	i	.	.	.
CCC(C)(C)NC(=O)C(c1ccccn1)N(C(=O)c1csnn1)C1CCCCC1 (stereo not given)	?	i	-13.7	3.6%	7.31µM*
